Test results as given in PubChem BioAssay AID434947 (Broad Institute, 2010).
Screen size: about 2,200 compounds; about 15 (0.7%) were called active. The sample holds actives, similar compounds and a random draw of the others, so the mix is not that of the screen.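 How the source made its calls: active means fitted half-maximal concentration for loss of luminescence signal no more than a set limit of log units above the top tested concentration; inconclusive means flat fit with 30 to 70% signal loss, or invalid fit; inactive means half-maximal concentration above that set limit.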

assay: inhibitors of ADP-Glo detection reagents, dose response, artefact control for GSK3beta inhibitor project, biochemical, luminescence, cell-free, homogeneous (AID 434947); conditions: 5 uM ADP;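 further: kinase-free counter screen of ADP-Glo detection reagents for GSK3beta hits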

EC50, inactive:
COc1ccc(-c2nn(-c3ccccc3)cc2CO)cc1OC > 30 µM
Cc1ccc2nc3c(cc2c1)c(NC(=O)c1ccccn1)nn3CC(C)C > 30 µM
Cc1cc(C(=O)c2ccccc2)c(NC(=O)CN2CCOCC2)s1 > 30 µM
Cc1ccc(S(=O)(=O)CC(=O)c2cc3cccc(C)c3oc2=O)cc1 > 30 µM
O=C(CN(Cc1cccs1)C(=O)CCC(=O)Nc1ccccn1)NCc1ccccc1 > 30 µM
Cc1ccc2c(c1)cc1c(=O)n(CC(=O)NCCN3CCCC3)nc(C)n12 > 30 µM
NNC(=O)CNC(=O)c1ccc(F)cc1 > 30 µM
COc1ccccc1Nc1nc(N(C)c2ccccc2)nc(N)c1[N+](=O)[O-] > 30 µM
O=C(O)c1ccccc1N/N=C\c1ccnc2ccccc12 > 30 µM
COc1ccc(N(C(=O)c2ccncc2)S(=O)(=O)c2cccc([N+](=O)[O-])c2)cc1 > 30 µM
Cc1ccccc1-c1nc(CN2CCC(C(=O)N3CCN(c4ccccn4)CC3)CC2)c(C)o1 > 30 µM
Cc1ccnc(SCCn2c(N3CCOCC3)nc3c2c(=O)[nH]c(=O)n3C)n1 > 30 µM
Cc1nc(NCCCn2ccnc2)c2ccccc2n1 > 30 µM
CC(OC(=O)c1nsc(Cl)c1Cl)C(=O)NCc1ccco1 (stereo unspecified) > 30 µM
Cc1ccc(-c2nn(-c3ccccc3)cc2/C=N/NS(=O)(=O)c2ccccc2)cc1 > 30 µM
CC1(C)CC(=O)C=C(Nc2ccc(F)cc2)C1 > 30 µM
CC(C)N1C(=O)N(c2ccc(Cl)cc2)C(C)(O)CC1(C)C (stereo unspecified) > 30 µM
CSc1nc(NCCCN(C)C)c2c3c(sc2n1)CN(C)CC3 > 30 µM
N#Cc1c(N)n(-c2cccc(O)c2)c2nc3ccccc3nc12 > 30 µM
NC1=NC(=Nc2ccccc2)c2ccccc21 > 30 µM
COc1cc(OC)c(OC)cc1CNCC1COc2ccccc2O1 (stereo unspecified) > 30 µM
COc1ccc(Cl)cc1NC(=O)CS(=O)(=O)c1cccc2nsnc12 > 30 µM
Cc1csc(SCC(=O)Nc2ccc(Cl)cn2)n1 > 30 µM
COc1ccc(-c2cc(C(F)(F)F)nc(SCCC(=O)N3CCOCC3)n2)cc1 > 30 µM
CCCC(=O)Nc1nn(CC(C)C)c2nc3cc(C)ccc3cc12 > 30 µM
Cc1ccc(S(=O)(=O)NNC(=O)c2cccc(O)c2)cc1 > 30 µM
CCN(CC)Cc1c(O)ccc2occ(C(=O)c3ccc(OC)cc3)c12 > 30 µM
O=C(Nc1cc(-c2ccccc2)[nH]n1)c1ccccc1 > 30 µM
N#Cc1cccc(-c2nnc(SCc3ccccc3C#N)o2)c1 > 30 µM
COc1ccc(OC)c(C(O)c2coc3ccc(O)c(CN(C)C)c23)c1 (stereo unspecified) > 30 µM
CCOc1ccc(/C=N/Nc2ccccn2)cc1OC > 30 µM
OCCNc1nc(-c2cccnc2)nc2ccccc12 > 30 µM
COc1cccc(N=Nc2c(N)[nH][nH]c2=O)c1 > 30 µM
CCCCn1nc(NC(=O)COC)c2cc3cc(OC)ccc3nc21 > 30 µM
Cc1ccc(-c2cc(C(=O)NCCc3ccccn3)c3ccccc3n2)c(C)c1 > 30 µM
Nc1nc(NCCCN2CCOCC2)nc(Nc2ccc(Cl)cc2)c1[N+](=O)[O-] > 30 µM
CCSc1ccc2nnc(-c3cccs3)n2n1 > 30 µM
CCC(C)Nc1nc(N)c([N+](=O)[O-])c(NCc2ccccc2)n1 (stereo unspecified) > 30 µM
CCCCc1cc(=O)oc2cc(C)cc(OC(C)C(=O)O)c12 (stereo unspecified) > 30 µM
Cc1ccc(S(=O)(=O)/N=C2/NC(=O)/C(=C/c3ccccc3)S2)cc1 > 30 µM
Cc1cnc(C(=O)OCC(=O)N2c3ccccc3CC2C)cn1 (stereo unspecified) > 30 µM
CCn1c(/C=C/N(C(C)=O)c2ccccc2)[n+](CC)c2ccc(Cl)cc21 > 30 µM
NC(=O)C1CCN(c2nc3c(S(=O)(=O)c4ccccc4)nnn3c3ccccc23)CC1 > 30 µM
CN1CCN(c2nc(-c3ccccc3)nc(-c3ccccc3)c2C#N)CC1 > 30 µM
COc1ccc(-c2nn(-c3ccccc3)cc2N)cc1 > 30 µM
Cc1[nH]nc2c1C(c1cccs1)C1=C(CCCC1=O)N2 (stereo unspecified) > 30 µM
COc1ccc(C(=O)c2ccsc2N)cc1 > 30 µM
COc1ccccc1/C=C1\C(=O)Nc2ccccc21 > 30 µM
COc1cccc(C(=O)Nc2nnc(C(C)C)s2)c1 > 30 µM
CCc1ccc(CNC(=O)C2CCC(=O)N(CCc3ccc(Cl)cc3)C2)nc1 (stereo unspecified) > 30 µM
COc1ccc(-c2nn(-c3ccccc3)cc2/C=N/O)cc1OC > 30 µM
CCOC(=O)c1cnc2c(OC)cccc2c1N1CCN(c2ccc(OC)cc2)CC1 > 30 µM
c1ccc(CNc2nc(-c3cccnc3)nc3ccccc23)cc1 > 30 µM
N#Cc1c(-c2ccccc2)nc(SCC(=O)Nc2ccc(OC(F)(F)Cl)cc2)[nH]c1=O > 30 µM
Cc1ccc(-c2nc(Nc3cccc(O)c3)c3ccccc3n2)cc1 > 30 µM
CC(=O)Oc1cc(C)cc2oc(=O)cc(-c3ccccc3)c12 > 30 µM
CCCN(CCC)CCCNc1ccc2nnc(-c3ccc(F)cc3)n2n1 > 30 µM
CCCn1nc(NC(=O)C(C)C)c2cc3cc(OC)ccc3nc21 > 30 µM
CCOC(=O)c1cnc2c(C)cccc2c1Nc1ccc(N2CCOCC2)cc1 > 30 µM
COc1cccc(C2C3=C(CCCC3=O)Nc3[nH]n(-c4ccccc4)c(=O)c32)c1 (stereo unspecified) > 30 µM
CCCNC(=O)c1ccc(Cl)cc1Cl > 30 µM
